The values below come from PubChem BioAssay AID1671190 (National Center for Advancing Translational Sciences (NCATS), 2021).

Hit rate of the full screen: of about 580,000 compounds, about 6,100 (1.1%) were called active. Inconclusive results (about 15%) are left out. This excerpt belongs to a sample that is enriched for actives. A number with no mark means an inactive call. Calls follow the shape of the dose curve; as a rule, active = well fitted inhibition curve with a large enough effect; inconclusive = small, poorly fitted or top-dose-only effect, or another doubt; inactive = no such curve, though single readings can be large or run the other way.
% is scaled to controls: 0 for no effect and ±100 for the full control effect; potency is read from the fitted curve at half-maximal effect.

Polyunsaturated fatty acid lipoxygenase ALOX12 (Homo sapiens), sequence (P18054 whole entry, looked up): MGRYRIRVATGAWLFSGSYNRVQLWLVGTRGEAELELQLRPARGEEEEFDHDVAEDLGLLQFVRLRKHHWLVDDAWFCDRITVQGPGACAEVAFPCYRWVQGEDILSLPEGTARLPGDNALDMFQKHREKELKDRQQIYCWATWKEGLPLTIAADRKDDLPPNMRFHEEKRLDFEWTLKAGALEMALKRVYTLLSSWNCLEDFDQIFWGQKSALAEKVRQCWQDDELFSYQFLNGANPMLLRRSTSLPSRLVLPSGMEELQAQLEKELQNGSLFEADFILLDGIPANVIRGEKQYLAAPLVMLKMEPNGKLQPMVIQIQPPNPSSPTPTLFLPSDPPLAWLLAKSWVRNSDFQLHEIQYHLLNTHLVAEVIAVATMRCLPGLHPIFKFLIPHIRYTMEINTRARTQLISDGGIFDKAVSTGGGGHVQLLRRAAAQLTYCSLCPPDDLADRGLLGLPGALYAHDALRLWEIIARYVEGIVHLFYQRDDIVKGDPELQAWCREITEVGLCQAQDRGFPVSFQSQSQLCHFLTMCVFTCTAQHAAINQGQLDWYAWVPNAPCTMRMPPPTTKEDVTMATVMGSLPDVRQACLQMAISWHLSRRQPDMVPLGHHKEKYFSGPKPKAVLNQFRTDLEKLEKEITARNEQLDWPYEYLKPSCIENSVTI

The target in this experiment is Polyunsaturated fatty acid lipoxygenase ALOX12 (Homo sapiens) (UniProt P18054). Put plainly: Primary qHTS assay for inhibitors of human arachidonate 12S-lipoxygenase (ALOX12): Round 2. Conditions: purified 12hLO, xylenol orange hydroperoxide absorbance; series mostly up to 108 µM; activity change, negative = inhibition: at the top concentration. The procedure, abridged:
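Purified human 12hLO at 150 nM in 25 mM Hepes, 0.01% Triton X-100, pH 7.0, preincubated 15 min at room temperature with compound. Reaction started with 40 uM arachidonic acid, 30 min at room temperature. Hydroperoxide measured by Fe-xylenol orange, 573/405 nm absorbance ratio.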
A general note: qHTS replaces the single test concentration by a dilution series.
In the case of `O=C(NCCNC(=O)C1CC1)c1c[nH]c2ccccc12`, the “activity change, negative = inhibition” value is 1%.

Consider `COCc1[nH][nH]c(=O)c1C=Nc1ccc(F)cc1F`, for which the Potency was 12.6 µM (active).

Regarding `CC1(C)NC(=O)N(CCCC(=O)Nc2cccc3cccnc23)C1=O`, the “activity change, negative = inhibition” value is 0.0835%.

Regarding `COc1cc(/C=C/c2nc3ccccc3s2)ccc1OC(F)F`, the “activity change, negative = inhibition” value was 3.41%.

Turning to `CNc1cc(-c2c(C)noc2C)ncn1`, the “activity change, negative = inhibition” value was -26.5%.

Consider `CCOc1ccccc1NC(=O)c1cnc2ccccc2n1`, for which the “activity change, negative = inhibition” value is -89%.

For `COc1ccc(-c2ccnc(N[C@H]3CO[C@H]4[C@@H]3OC[C@H]4OC(=O)Nc3cccc4ccccc34)n2)cc1`, the “activity change, negative = inhibition” value was 12.3%.

As for `CC(=O)NC(NC(=S)Nc1c(C)n(C)n(-c2ccccc2)c1=O)C(Cl)(Cl)Cl` (configuration not stated), the “activity change, negative = inhibition” value was -12.2%.

Consider `Cc1ccc(NC(=O)c2oc(=O)c3ccccc3c2-c2ccccc2)c(C)c1`, for which the “activity change, negative = inhibition” value is -8.51%.

Turning to `COC(=O)C1=C(C)N(Cc2ccccc2C(F)(F)F)C(=NCC2CC2)NC1c1cccc(Cl)c1` (configuration not stated), the “activity change, negative = inhibition” value is -22%.

Take `CC(C)(C)c1ccc(/C=N/NC(=O)c2ccccc2)cc1`: the “activity change, negative = inhibition” value is 27.4%.

Regarding `COc1ccc(C2C3=C(CCCC3=O)N(CC(=O)O)C3=C2C(=O)CCC3)cc1`, the Potency was 10 µM (active).

As to `COC(=O)c1c(NC(=O)CCCOc2ccccc2)sc2c1CCC(C)C2` (configuration not stated), the “activity change, negative = inhibition” value was 0%.

Turning to `CCOCCCNCc1ccccc1Cl`, the “activity change, negative = inhibition” value was -55.1%.

On to `CCCOc1cccc(-c2cc(C(=O)OC)c3ccccc3n2)c1`, for which the “activity change, negative = inhibition” value was 4.79%.

In the case of `CCCN1C2=C(C(=O)CCC2)C(c2ccc(O)c(Br)c2)C2=C1CCCC2=O`, the “activity change, negative = inhibition” value was 0.376%.

For `Fc1ccc(/C=N/N=C/c2ccc(F)cc2F)c(F)c1`, the “activity change, negative = inhibition” value is 61.1%.

As to `CCc1ccccc1NC(=O)Nc1c(NC2CCCC2)c2ccccc2oc1=O`, the “activity change, negative = inhibition” value is 3.81%.

For the compound `COc1cc(/C=N/Nc2ccc(C)cc2)cc(Br)c1O`, the Potency was 10 µM (active).

With `CCOC(=O)c1c(S(=O)(=O)N2CCCC(C(=O)NCc3cccc(C)c3)C2)c(C)n(C)c1C` (configuration not stated), the “activity change, negative = inhibition” value was -21.3%.

Take `CCCCNC(=O)C(C#N)c1nc2ccccc2nc1N1CCN(C(=O)OCC)CC1` (configuration not stated): the “activity change, negative = inhibition” value is -11.5%.

With `O=C(NCCc1ccc(Cl)cc1)C1CCCN1C(=O)NCc1ccccc1` (configuration not stated), the “activity change, negative = inhibition” value was 0.671%.

As to `CC1(C)Cc2sc3c(=O)n(Cc4ccc(Cl)cc4Cl)cnc3c2CO1`, the “activity change, negative = inhibition” value is -10.1%.

On to `CCOC(=O)N1CCN(Cc2nc3c(c(=O)[nH]c(=O)n3C)n2Cc2ccc(F)cc2)CC1`, for which the “activity change, negative = inhibition” value was -2.99%.

Take `CSc1ccc(/C=N/N2CCN(Cc3ccccc3Cl)CC2)cc1`: the “activity change, negative = inhibition” value was -1.35%.

As to `O=C1c2ccccc2C(=O)N1CCCCCCN1C(=O)c2ccccc2C1=O`, the Potency was 35.5 µM (active).

Take `Cc1cccc(-c2nc3cnccn3c2NCCC(=O)N2CCCCCC2)c1`: the “activity change, negative = inhibition” value is -13.1%.

As for `CCOc1ccc(S(=O)(=O)NCc2ccc3c(c2)OCO3)cc1C`, the “activity change, negative = inhibition” value is 1.24%.

Regarding `Oc1ccccc1C1=NN(c2ccccc2)C(c2ccccc2)C1` (configuration not stated), the Potency was 15.8 µM (active).

`Cc1cc2cc(-c3c(C)noc3C)nc(NCc3cccnc3)c2o1`: the “activity change, negative = inhibition” value was 42.9% [at 176 µM].

On to `CC(C)C(=O)N1CCC2(CC1)OC(=O)N(Cc1ccccc1F)C2(C)c1ccccc1` (configuration not stated), for which the “activity change, negative = inhibition” value is 6.96% [at 176 µM].

`Cc1cccc(NC(=O)N2CCCCCC2)c1C`: the “activity change, negative = inhibition” value was 7.92%.

With `COc1cccc2cc(/C=C(/C#N)c3nc4ccccc4[nH]3)oc12`, the “activity change, negative = inhibition” value is -44.6%.

Take `CC(=O)C1=C(O)C(=O)N(c2cccnc2)C1c1ccc([N+](=O)[O-])cc1` (configuration not stated): the “activity change, negative = inhibition” value is -19.4%.

`O=C(COC(=O)CNC(=O)C1CCCCC1)NCc1ccccc1`: the “activity change, negative = inhibition” value was 0%.

With `CCCc1c(C)nc(Nc2nc(C)c3ccc(C)cc3n2)[nH]c1=O`, the “activity change, negative = inhibition” value was -5%.

Turning to `Cc1ccccc1N1CCN(S(=O)(=O)c2ccc3ccccc3c2)CC1`, the “activity change, negative = inhibition” value was -1.81%.

Take `O=C1NS(=O)(=O)c2ccccc21`: the Potency is 12.6 µM (active).

Turning to `Cc1nn(-c2ccc(C(C)C)cc2)c(C)c1[C@@H]1C=C[C@@H](NC(=S)NCC(C)C)C1`, the Potency was 56.2 µM (active).

For the compound `O=C(NN=CC=Cc1ccccc1)C(O)C(O)C(=O)NN=CC=Cc1ccccc1` (configuration not stated), the “activity change, negative = inhibition” value was -0.942%.

Turning to `CCc1nnsc1C(=O)N(C)CCOc1ccccc1`, the “activity change, negative = inhibition” value was -7.12%.

Regarding `O=C(NCc1ccc(Cl)c(Cl)c1)C1CCN(c2ncnc3nc[nH]c23)CC1`, the “activity change, negative = inhibition” value is -1.44%.

Take `Cc1nc(C)c(C(=O)N2CCC(N3C(=O)C4(CCCC4)C3c3ccccc3)CC2)s1` (configuration not stated): the “activity change, negative = inhibition” value is 58%.

`COc1ccc(C(=O)COC(=O)c2ccc3c(c2)OCCO3)cc1`: the “activity change, negative = inhibition” value is -3.77%.

Turning to `Cc1cccc(NC(=O)c2ccccc2NC(=O)CN2CCN(S(=O)(=O)c3cccs3)CC2)c1`, the “activity change, negative = inhibition” value is 3.21%.

Turning to `COc1ccc(Br)cc1/C=N/Nc1ccc(S(=O)(=O)Nc2ccccc2C(=O)O)cc1[N+](=O)[O-]`, the Potency was 14.1 µM (active).

For `CCOC(=O)c1sc(NC(=O)CSc2nc(C)cc(C(F)(F)F)n2)c(C#N)c1C`, the Potency was 20 µM (active).

On to `Cc1ccc(-c2nc3ccccc3o2)cc1NC(=O)C1CC1`, for which the “activity change, negative = inhibition” value was -4.05%.

Regarding `Cc1cccc(-c2nc(SCc3ccc(Br)cc3)n3[nH]c(=O)cc3n2)c1`, the “activity change, negative = inhibition” value is -26.7%.

Turning to `CCN1CCN(C(=O)c2cc3cc(Cl)cc(Cl)c3oc2=O)CC1`, the “activity change, negative = inhibition” value is -0.253%.

`O=C(/C=C(O)/C=C/c1ccc(O)cc1)/C=C/c1ccc(O)cc1`: the Potency was 28.2 µM (active).

For the compound `Cc1scc(-c2ccccc2)[n+]1C`, the Potency was 17.8 µM (active).
